ChEMBL document CHEMBL3433997, “St. Jude Leishmania screening dataset” (2016)

Target: Hexose transporter 1 (Plasmodium falciparum) (UniProt O97467)
Assay: ST_JUDE_LEISH: Cytotoxicity at 2uM final concentration against transgenic Leishmania Mexicana promastigotes LmPfHT that are glucose transport deficient and complemented with the Plasmodium falciparum hexose transporter. Activity is measured by DNA content using SYBR green in vitro
Type: functional

Compound | inhibition [%]
O=C(Nc1ccc(-c2ccccc2)c(OCCN2CCNCC2)c1)c1ccc(-c2ccc(Cl)cc2)cc1 | 5.96
CCc1ccc(NC(=O)c2ccc(CN3CCCN(Cc4ccc(C)s4)CC3)cc2)cc1 | 5.06
Nc1c(-c2ccc(C(=O)NCCNCc3ccccc3)cc2)cnn1-c1ccc(C(F)(F)F)cc1 | 2.76
COc1cccc(CN2CCCC(OC(c3ccccc3)c3ccccc3)C2)c1O (stereo not given) | -1.82
CN=C(NC)c1cccc(NC(=O)C=Cc2ccc(C=CC(=O)Nc3cccc(C(=NC)NC)c3)cc2)c1 | 2.48
COc1ccc2c(=NN=Cc3cccc(C)n3)cc(-c3ccccc3)[nH]c2c1 | 2.19
CC(=O)Nc1ccc(C(=O)Nc2cccc(-c3cccc(-c4nc5cccc(C)c5[nH]4)c3)c2)cn1 | 3.64
CCCC(C)Nc1nc(C)cc(N[C@@H](Cc2ccccc2)C(=O)Nc2ccc(OC)cc2)n1 (stereo not given in full) | 5.6
O=C(/C=C/c1ccc(I)cc1)NCCCCCN1CCC(c2c[nH]c3ccccc23)CC1 | 1.79
Cc1ncccc1C(=O)Nc1cccc(-c2cccc(-c3nc4cc(C(F)(F)F)ccc4[nH]3)c2)c1 | 1.25
O=C(Nc1ccc(Cl)c(C(F)(F)F)c1)c1ccc(C(=O)Nc2ccc(Cl)c(C(F)(F)F)c2)cc1 | 1.08
CCNc1cc(C(=O)N[C@@H](Cc2ccc(Cl)cc2)[C@H](O)CNC2CCCCC2)cc(N2CCCCS2(=O)=O)c1 | 1.36
Cn1cncc1CNCc1ccc(-c2cccc(-c3nc4ccccc4[nH]3)c2)cc1 | -1.22
Nc1c(Cl)cc(C(O)CNCCCCCCCCCc2ccccn2)cc1Cl (stereo not given) | -0.21
O=C(Nc1ccc(F)cc1)c1nc2ccccc2nc1Cl | 3.68
CN(C)c1ccc(C(c2ccc(N(C)C)cc2)c2cc([N+](=O)[O-])ccc2Cl)cc1 | 0.82
Cc1cc(NC(=O)Nc2ccc(N(C)C)cc2)c2cc(Cl)ccc2n1 | 0.69
C=CCC1OC(=O)c2cc(OC)cc(OC)c21 (stereo not given) | 84.4
N#Cc1cccc(C(O)CN(Cc2ccccc2)Cc2ccccc2)c1 (stereo not given) | 1.53
Cc1cc2c(cc1C(F)(F)F)N(C(=O)Nc1cc(OCCN(C(C)C)C(C)C)cc(C(F)(F)F)c1)CC2 | 9.23

Compound | inhibition [%]
CCCN(CCC)C(=S)N/N=C1/C(=O)Nc2ccccc21 | -0.6
NC12CC3CC(CC(C3)C1)C2 | 5.42
CC(C)NCc1ccc(-c2cccc(NC(=O)c3ccc(Cl)cc3)c2)cc1 | 6.77
Cc1noc(C)c1-c1cccc(CNCc2cccc(-c3ccc(-c4nc5ccccc5[nH]4)s3)c2)c1 | 3.74
Cn1cnc(CCNC(=O)c2ccc(-c3ccc(-c4nc5cc(C(F)(F)F)ccc5[nH]4)s3)cc2)c1 | 3.77
O=C(NC1CCN(Cc2ccc(Cl)cc2)CC1)c1cn(-c2ccccc2)nc1-c1cccnc1 | 0.95
Cc1ccc(NC(=O)c2ccc3ncccc3c2)cc1OC1CCN(CCC(C)C)C1 (stereo not given) | 3.22
CO/N=C(\C)c1ccc2c(c1)CCN(CCC1CCC(NC(=O)c3cccc(-c4noc(C)n4)c3)CC1)CC2 (stereo not given) | -1.53
O=C(Nc1ccc(C(F)(F)F)cc1)c1ccc(S(=O)(=O)NC2CCN(CC3CCCCC3)CC2)cc1 | 0.54
CCNC[C@H]1CCCN1CCOc1ccc(-n2cnc3cc(-c4ccc(Cl)cc4)sc3c2=O)cc1OC | -1.99
Cc1ccc(F)c(OCC2CCN(c3ccc(C(=O)NC4CC4)cn3)CC2)c1 | 2.89
Cc1c(CNCCCNc2nc3ccncc3[nH]2)sc(Br)c1Br | -2.83
Cc1ccc(Cc2c[nH]c(NCCSCc3ccc(CN4CCOCC4)o3)nc2=O)cn1 | 0.59
CCOC(=O)c1ccc(OCCOc2ccccc2)cc1 | 1.04
CCCCOC(=O)C1=C(C)NC2=C(C(=O)CCC2)C1c1ccc(OC)c(Br)c1 (stereo not given) | -0.81
COc1ccc(CC2(c3ccc(F)cc3)N=C(N)N(CCCc3ccc(F)c(F)c3)C2=O)cc1 (stereo not given) | 5.53
CS(=O)(=O)c1ccc(-c2cncc(Cl)n2)cc1 | 3.42
CCOC(=O)c1nc(-c2ccccc2)[nH]c1-n1nc(C)cc1C | 0.92
Cc1nc(NCCCn2ccnc2)cc(-c2cncc(-c3ccc(OC(F)(F)F)cc3)c2)n1 | 5.92
CCn1c(Cc2ccccc2)nnc1SCC(=O)N1c2ccccc2Sc2ccccc21 | 3.52
